CYP2C19 inh – blockers of cytochrome P450 2C19 activity – biochemical, luminescence, ADME assay, primary screen; 96,000 compounds, 21% hits; inhibition, % at 5 µM; AID 778, 2007; CYP2C19 Supersomes, luciferin-H EGE luminescence, 30 min;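 active = CYP2C19 inhibition above a set limit at 5 µM in the primary screen, cut at about 50% in these data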
Target sequence (P33261 whole entry, looked up): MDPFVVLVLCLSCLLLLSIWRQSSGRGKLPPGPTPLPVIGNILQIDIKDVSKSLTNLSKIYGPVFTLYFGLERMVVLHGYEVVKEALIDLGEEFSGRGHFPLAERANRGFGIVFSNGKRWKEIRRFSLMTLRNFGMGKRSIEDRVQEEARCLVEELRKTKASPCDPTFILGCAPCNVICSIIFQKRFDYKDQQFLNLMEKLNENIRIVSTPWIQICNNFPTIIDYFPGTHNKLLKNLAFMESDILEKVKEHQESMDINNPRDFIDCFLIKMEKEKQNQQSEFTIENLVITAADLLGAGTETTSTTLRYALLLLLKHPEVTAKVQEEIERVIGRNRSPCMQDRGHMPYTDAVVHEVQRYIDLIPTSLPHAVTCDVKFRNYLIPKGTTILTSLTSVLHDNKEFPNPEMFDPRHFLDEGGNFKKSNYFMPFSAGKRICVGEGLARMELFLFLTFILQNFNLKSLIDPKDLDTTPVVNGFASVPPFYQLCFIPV
Measles CPE – compounds protecting cells from measles virus cytopathic effect, primary screen, measles RdRp inhibitor project, single point, MLSMR library, absorbance; Measles virus-infected cells, CPE protection; protection (pct of control), % at 4 µM; 140,000 compounds, 1.5% hits; in the data active = protection mostly above about 24%, no sharp cut-off; inactive = mostly below about 26%
CYP2C9 act – human CYP2C9 activators, primary screen, biochemical, luminescence; 96,000 compounds, 1.4% hits; recombinant CYP2C9, luciferin-H conversion; active compounds read high; factor 1 = untreated enzyme, 0 = blocked; activation factor at 5 µM;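 active = activation factor of 2 or more for CYP2C9 at a 5 µM dose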
CYP2C9 inhib – blockers of cytochrome P450 2C9 activity – biochemical, luminescence, ADME assay, primary screen; inhibition, % at 5 µM; 96,000 compounds, 20% hits; CYP2C9 Supersomes, luciferin-H conversion; AID 777, 2007;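 active = blocking of liver enzyme CYP2C9 beyond about 50% at 5 µM, limit read from the data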
CYP2C19 activ – human CYP2C19 activators, primary screen, biochemical, luminescence. Cytochrome P450 2C19 (Homo sapiens), P33261. activation factor at 5 µM. AID 1025, 2008. recombinant CYP2C19, luciferin-H EGE luminescence; active compounds read high; 0 = fully inhibited enzyme, 1 = untreated enzyme. 96,000 tested, under 10 active;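 active = activation factor of at least 2 at 5 µM in the primary screen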
A number is an active result; . = inactive; / = no result shown. Shown are actives, neighbours in structure and some others; about 22% of the full set was active somewhere.

SMILES	CYP2C19 inh	Measles CPE	CYP2C9 act	CYP2C9 inhib	CYP2C19 activ
CN1CCN(C(=O)C2(NC(=O)Nc3ccccc3Cl)CCCCC2)CC1	/	.	/	/	/
CCOC(=O)C(C)n1cnc2c(nnn2Cc2ccc(C)cc2)c1=O (configuration not stated)	53.0	.	2.9	.	.
CSc1nc(Cl)c(Cc2ccc(OC(C)C)cc2)c(N2CCOCC2)n1	.	.	.	62	.
Cc1onc(-c2ccccc2Cl)c1C(=O)Nc1ccc(-n2nncc2-c2ccco2)cc1	99	.	.	93	.
CC(C)CC1NC(=O)N(CC(=O)c2ccc3c(c2)OCCO3)C1=O (configuration not stated)	.	.	.	.	.
COc1ccc(OC)c(C2=NO[C@@H]3C(=O)N(c4cc(Cl)ccc4OC)C(=O)[C@H]23)c1	62	.	.	.	.
Cc1noc(COc2ccccc2OCC(N)=O)c1Cl	.	.	.	.	.
CC(=O)Nc1ccc(C(=O)OCc2ccccc2Cl)cc1	/	.	/	/	/
CC(=O)CSc1nc(N)c(C#N)c(-c2cccs2)c1C#N	.	.	.	60	.
O=C(Nc1cccc(F)c1)c1ccccc1	.	.	.	.	.
O=C(Cc1ccccc1)NN1C(=O)C2C3C=CC(C3)[C@@H]2C1=O (some centres not stated)	/	.	/	/	/
COc1ccccc1N1CCN(C(=O)C(Sc2ccccc2)c2ccccc2)CC1 (configuration not stated)	61	.	.	59	.
COCCNC(=O)c1c(N)sc2c1CCCC2	.	.	.	.	.
Oc1ccc(NCc2ccccc2OCc2ccccc2F)cc1	52	.	.	.	.
CCN1CCCC1CN(Cc1cc2ccc(C)cc2[nH]c1=O)C(=S)Nc1cccc(OC)c1 (configuration not stated)	/	.	/	/	/
Cc1cc(N2CCN(c3ccccc3F)CC2)nc2cc(O)ccc12	56.9	.	2	.	.
CC1CCCC(NC(=O)COC(=O)Cc2ccsc2)C1C (configuration not stated)	64.4	.	.	.	.
Cc1cc(C)nc(SCSc2nc(C)cc(C)n2)n1	.	.	.	.	.
COc1cccc(CNS(=O)(=O)c2cccc(S(=O)(=O)N3CCOCC3)c2)c1	57.1	.	.	.	.
Cc1ccc(N(CC(O)COCc2ccco2)S(=O)(=O)c2ccc(C)cc2)cc1 (configuration not stated)	94.4	46.4	.	87.8	.
CCOC(=O)c1cc(-c2ccccc2)sc1NC(=O)c1ccc(OC)c(OC)c1	/	.	/	/	/
Cc1ccc(-c2c3c(=O)n(C)c(=O)n(C)c3cn2CCCN2CCOCC2)cc1	.	.	.	.	.
COc1ccc(Nc2nc(N)nc(CN3CCc4ccccc4C3)n2)cc1	.	.	.	55.7	.
O=C(OCc1cc(=O)n2c(n1)sc1ccccc12)c1ccc2c(=O)n3c(nc2c1)CCC3	.	/	.	76	.
CN1CC2=Cc3ccccc3OC23Oc2ccccc2C=C3C1	54	.	.	58	.
SMILES	CYP2C19 inh	Measles CPE	CYP2C9 act	CYP2C9 inhib	CYP2C19 activ
CN1C(=O)/C(=C/c2cn(CC(=O)N3CCCCC3)c3ccccc23)c2ccccc21	75	.	.	98	.
CCOC(=O)C(NCc1ccco1)(NC(=O)c1ccccc1)C(F)(F)F (configuration not stated)	76	.	.	.	.
O=C(/N=C1\NC(=O)C(F)(C(F)(F)F)S1)NC1CCCCC1 (configuration not stated)	.	.	.	85	.
COc1ccccc1NC(=O)CN1CCN(Cc2ccccc2)CC1	72	.	.	.	.
FC(F)(F)c1nc(N2CCN(c3ccccc3)CC2)nc2c1CCCCC2	.	.	.	.	.
CCn1cnc2sc(C(=O)Nc3ccc4c(c3)OCO4)c(C)c2c1=O	.	.	.	.	.
C=CCN=C(NC#N)SCC(=O)NCc1ccccc1	50.7	.	.	.	.
O=[N+]([O-])c1ccc([C@H](O)[C@H](CO)N=Cc2ccccc2O)cc1	.	.	.	.	.
Cc1ccc(-c2n[nH]c(=S)n2/N=C/c2cccs2)cc1	/	.	/	/	/
Cc1cccc(C)c1OC(=O)CSc1nnc(-c2ccccc2O)o1	75	.	.	67	.
Cc1cccc(N(CC(O)CON=C2c3ccccc3-c3ccccc32)S(C)(=O)=O)c1 (configuration not stated)	98	.	.	99	.
CCN(CC)C(=O)CSc1nnc(CCN)o1	.	.	.	53.3	.
Clc1ccc(Cn2ncc3c(N4CCOCC4)ncnc32)cc1	67	.	.	.	.
COc1ccc(OCC(=O)NNC(=O)c2cccs2)cc1	.	.	.	.	.
CN1CCN(C(=O)CN2C(=O)CC(C)(C)S(=O)(=O)c3ccccc32)CC1	.	.	.	.	.
CCOC(=O)c1[nH]c2ccccc2c1NC(=O)C(CC)CC	.	.	.	.	.
Cn1c(-c2ccc(N)cc2)nc2ccccc21	.	22	.	.	.
Cc1ccc(S(=O)(=O)N2CCN(C(=O)c3c(C)nn(-c4ccccc4)c3Cl)CC2)cc1	.	.	.	50.1	.
Cc1ccc(S(=O)(=O)N2CCCC2C(=O)NC2CCCCC2)cc1 (configuration not stated)	77	.	.	.	.
Cc1onc(-c2ccccc2Cl)c1C(=O)N1C=CC(C(F)(F)F)=NCC1	.	.	.	.	.
COCCCn1c(SCC(=O)Nc2ccc(C(C)=O)cc2)nc2ccccc2c1=O	99	.	.	71	.
CC(=O)Nc1ccc(S(=O)(=O)N2CCN(CC(O)COc3ccc4ccccc4c3)CC2)cc1 (configuration not stated)	87.0	.	.	87.4	.
CCn1cc(/C=C/C(=O)Nc2ccn(Cc3c(F)c(F)cc(F)c3F)n2)cn1	/	.	/	/	/
S=C(NC1CCCCC1)NN(c1ccccc1)c1ccccc1	/	.	/	/	/
CCc1ccccc1NC(=O)CSc1nnc([C@@H](N)Cc2ccccc2)o1	/	.	/	/	/
SMILES	CYP2C19 inh	Measles CPE	CYP2C9 act	CYP2C9 inhib	CYP2C19 activ
NC(=O)C1CCN(c2nc(-c3ccccc3)nc3c2oc2ccccc23)CC1	.	.	.	.	.
Cc1cc(C)c(S(=O)(=O)c2ccccc2)c(OC(=O)c2ccc(Cl)cc2Cl)n1	.	.	.	.	.
CNC(=O)c1ccsc1NC(=O)c1ccc(Cl)s1	77	.	.	68	.
O=C(O)CCC(=O)N1CCc2cc(S(=O)(=O)NC3CCCC3)ccc21	.	.	.	.	.
CCOC(=O)c1c(C)[nH]c(C(=O)COC(=O)/C=C/c2ccc(OC(F)F)cc2)c1C	/	.	/	/	/
Cc1cc(OCCOc2cccc3cccnc23)cc(C)c1Cl	.	.	2.2	.	.
Fc1cccc(Cl)c1CSc1nnnn1-c1ccc2c(c1)OCO2	92	.	.	.	.
CCN(CC)S(=O)(=O)c1cccc(C(=O)N[C@H](C(=O)OCC(=O)Nc2ccccc2)C(C)C)c1	93.1	.	.	98.8	.
O=C(NCCCn1ccnc1)c1noc2c1CCCC2	69	.	.	85	.

Compound activity as filed in PubChem.
